In PubChem BioAssay:
Calls of active or inactive are those of the source.

How the values were obtained:
[1] = system: Plasmodium falciparum Sir2 (PF13_0152, Sir2A); assay: pfSir2 binders on small-molecule microarrays, primary screen, biochemical, small-molecule microarray, 635 nm fluorescence (AID 1098); conditions: small-molecule microarray binding, fluorescence 635 nm; higher = more signal;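 note: score merges spot fluorescence intensity with its signal-to-noise ratio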
[2] = small-molecule microarray binders of probe aDKK1, primary screen, biochemical, biotinylated probe, 635/667 nm fluorescence (AID 1099); conditions: higher = more signal;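 note: score merges 667nm spot fluorescence with signal to noise across triplicate slides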
[3] = small-molecule microarray binders of probe aCHRDL2, primary screen, biochemical, biotinylated probe, 635/667 nm fluorescence (AID 1100); conditions: higher = more signal
[4] = splicing luciferase reporter signal modulators, primary screen, spliceosome inhibition project, cell-based, HEK293, splice +/- reporter (AID 1101); conditions: luminescence, 24 h, higher = more signal, called active from +8 up or from −8 down;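 note: HEK293 cells carrying a splicing-competent luciferase reporter gene; test concentration not given here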
[5] = molecular target: Fibroblast growth factor 10 (Homo sapiens) (UniProt O15520); assay: FGF10 binders on small-molecule microarrays, primary screen, biochemical, small-molecule microarray, 635 nm fluorescence (AID 1102); conditions: FGF10 binding, fluorescence 635 nm, higher = more signal
Fibroblast growth factor 10 (Homo sapiens), sequence (O15520 whole entry, looked up): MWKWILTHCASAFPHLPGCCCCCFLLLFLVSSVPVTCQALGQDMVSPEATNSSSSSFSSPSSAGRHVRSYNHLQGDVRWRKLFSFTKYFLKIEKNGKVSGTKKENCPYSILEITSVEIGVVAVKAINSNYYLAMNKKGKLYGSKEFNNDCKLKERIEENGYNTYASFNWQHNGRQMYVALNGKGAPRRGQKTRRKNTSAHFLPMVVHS

[6] = system: glycogen synthase kinase-3 (GSK3A per assay name; protocol says GSK3B); assay: GSK3 binders on small-molecule microarrays, primary screen, biochemical, small-molecule microarray, 635 nm fluorescence, GSK3A (AID 1103); conditions: small-molecule microarray binding, fluorescence 635 nm; higher = more signal; note: the record names both GSK3A and GSK3B
[7] = molecular target: Epidermal growth factor receptor (Homo sapiens) (UniProt P00533); assay: EGFR binders on small-molecule microarrays, primary screen, biochemical, small-molecule microarray, 635 nm fluorescence (AID 1104); conditions: EGFR binding, higher = more signal;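 note: score merges 667 nm emission intensity with spot signal to noise over triplicate slides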
Epidermal growth factor receptor (Homo sapiens), sequence (P00533 whole entry, looked up): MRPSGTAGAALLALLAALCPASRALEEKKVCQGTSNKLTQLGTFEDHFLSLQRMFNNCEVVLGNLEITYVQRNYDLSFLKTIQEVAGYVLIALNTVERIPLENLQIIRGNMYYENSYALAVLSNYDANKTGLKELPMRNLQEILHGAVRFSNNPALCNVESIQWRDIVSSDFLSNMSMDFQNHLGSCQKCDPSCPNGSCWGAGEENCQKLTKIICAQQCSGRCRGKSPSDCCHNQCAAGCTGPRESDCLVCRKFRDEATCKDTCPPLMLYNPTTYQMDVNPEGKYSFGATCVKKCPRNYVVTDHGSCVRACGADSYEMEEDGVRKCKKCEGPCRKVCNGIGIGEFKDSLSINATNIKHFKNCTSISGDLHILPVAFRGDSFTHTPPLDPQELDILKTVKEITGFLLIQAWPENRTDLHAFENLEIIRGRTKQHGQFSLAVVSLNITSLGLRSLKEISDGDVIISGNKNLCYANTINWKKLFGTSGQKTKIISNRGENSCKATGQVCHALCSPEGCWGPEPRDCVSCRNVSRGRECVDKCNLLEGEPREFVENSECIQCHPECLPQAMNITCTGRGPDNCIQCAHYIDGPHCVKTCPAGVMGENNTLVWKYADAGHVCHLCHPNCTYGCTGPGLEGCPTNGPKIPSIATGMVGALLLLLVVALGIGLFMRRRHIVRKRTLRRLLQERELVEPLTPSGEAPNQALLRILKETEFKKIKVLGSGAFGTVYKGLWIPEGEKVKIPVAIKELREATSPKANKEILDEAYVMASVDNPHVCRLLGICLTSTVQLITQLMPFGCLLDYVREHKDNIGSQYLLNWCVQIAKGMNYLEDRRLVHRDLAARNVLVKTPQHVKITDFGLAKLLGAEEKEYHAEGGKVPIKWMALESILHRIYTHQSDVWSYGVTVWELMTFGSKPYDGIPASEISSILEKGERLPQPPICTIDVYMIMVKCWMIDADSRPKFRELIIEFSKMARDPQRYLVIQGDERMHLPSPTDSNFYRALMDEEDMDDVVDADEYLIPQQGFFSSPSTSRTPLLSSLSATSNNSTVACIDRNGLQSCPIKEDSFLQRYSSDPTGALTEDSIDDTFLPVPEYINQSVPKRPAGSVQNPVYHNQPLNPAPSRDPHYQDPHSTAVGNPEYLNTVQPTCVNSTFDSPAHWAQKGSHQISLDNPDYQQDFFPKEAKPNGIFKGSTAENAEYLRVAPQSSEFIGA

[8] = molecular target: Follistatin-related protein 3 (Homo sapiens) (UniProt O95633); assay: FSTL3 binders on small-molecule microarrays, primary screen, biochemical, small-molecule microarray, 635 nm fluorescence (AID 1105); conditions: FSTL3 binding, higher = more signal;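 note: score merges emission near 667 nm and signal to noise per printed spot across three slides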
Follistatin-related protein 3 (Homo sapiens), sequence (O95633 whole entry, looked up): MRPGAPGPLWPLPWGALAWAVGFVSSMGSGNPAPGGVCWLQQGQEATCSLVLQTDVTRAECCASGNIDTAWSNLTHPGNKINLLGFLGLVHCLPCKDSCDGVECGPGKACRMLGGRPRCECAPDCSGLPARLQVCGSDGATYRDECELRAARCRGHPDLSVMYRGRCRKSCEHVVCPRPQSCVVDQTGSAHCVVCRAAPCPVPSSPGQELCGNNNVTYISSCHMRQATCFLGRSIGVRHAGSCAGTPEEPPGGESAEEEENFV

[9] = molecular target: Dickkopf-related protein 1 (Homo sapiens) (UniProt O94907); assay: DKK1 binders on small-molecule microarrays, primary screen, biochemical, small-molecule microarray, 635 nm fluorescence scan (AID 1106); conditions: DKK1 binding, higher = more signal;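 note: score merges emission near 667 nm with signal to noise over three replicate slides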
Dickkopf-related protein 1 (Homo sapiens), sequence (O94907 whole entry, looked up): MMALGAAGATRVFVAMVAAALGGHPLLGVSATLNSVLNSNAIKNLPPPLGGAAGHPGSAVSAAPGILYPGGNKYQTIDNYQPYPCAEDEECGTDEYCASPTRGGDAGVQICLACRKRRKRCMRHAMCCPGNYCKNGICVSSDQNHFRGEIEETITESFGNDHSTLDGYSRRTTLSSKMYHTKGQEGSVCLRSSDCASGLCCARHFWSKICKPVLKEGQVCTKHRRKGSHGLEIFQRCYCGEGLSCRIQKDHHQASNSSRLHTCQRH

[10] = system: Inhibin beta A chain (activin A); assay: INHBA (activin A) binders on microarrays, primary screen, biochemical, small-molecule microarray, 635 nm fluorescence scan (AID 1107); conditions: small-molecule microarray binding, higher = more signal;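 note: mouse activin A protein probed at 4.33 µg/mL on printed slides; score merges bound-protein fluorescence near 667 nm with spot signal-to-noise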
[11] = system: Human papillomavirus type 1a protein E7 (residues 44-93); assay: HPV1a E7 fragment binders on microarrays, primary screen, biochemical, small-molecule microarray, residues 44-93, 635 nm fluorescence (AID 1108); conditions: small-molecule microarray binding, fluorescence 635 nm; higher = more signal;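 note: E7 fragment applied at 1 µg/mL in TBST for 1 h at 4 C; score combines spot fluorescence with its signal to noise ratio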
[12] = modulators of HCV replicon luciferase signal, primary screen, HCV replication inhibitor project, Huh7 cells, luciferase reporter (AID 1109); conditions: 48 h, higher = more signal;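 note: huh7 hepatoma cells harbouring a luciferase neomycin HCV replicon reporter; luciferase luminescence as measure of HCV replicon replication; test concentration not given here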
[13] = molecular target: Left-right determination factor 2 (Homo sapiens) (UniProt O00292); assay: LEFTY2 binders on small-molecule microarrays, primary screen, biochemical, small-molecule microarray, 635 nm fluorescence scan (AID 1110); conditions: LEFTY2 binding, higher = more signal
Left-right determination factor 2 (Homo sapiens), sequence (O00292 whole entry, looked up): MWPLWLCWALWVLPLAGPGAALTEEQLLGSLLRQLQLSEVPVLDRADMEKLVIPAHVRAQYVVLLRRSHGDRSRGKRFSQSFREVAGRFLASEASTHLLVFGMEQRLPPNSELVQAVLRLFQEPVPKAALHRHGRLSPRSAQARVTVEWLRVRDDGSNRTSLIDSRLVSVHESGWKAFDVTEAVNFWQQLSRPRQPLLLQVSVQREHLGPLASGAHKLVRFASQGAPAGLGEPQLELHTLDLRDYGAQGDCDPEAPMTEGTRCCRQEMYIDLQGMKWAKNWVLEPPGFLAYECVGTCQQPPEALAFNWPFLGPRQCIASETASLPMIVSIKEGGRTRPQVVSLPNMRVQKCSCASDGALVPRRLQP

[14] = molecular target: Calmodulin-1 (Homo sapiens) (UniProt P0DP23); assay: CALM1 binders on microarrays, EGTA buffer, profiling panel, biochemical, small-molecule microarray, Cy5-labelled CALM1 (AID 1111); conditions: Cy5-CALM1 binding fluorescence, higher = more signal;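 note: labelled calmodulin applied in Tris saline Tween buffer holding calcium plus EGTA and DTT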
[15] = molecular target: Calmodulin-1 (Homo sapiens) (UniProt P0DP23); assay: calcium-bound CALM1 binders on microarrays, profiling panel, artefact control for SMM control-protein annotation, biochemical, small-molecule microarray, Cy5-labelled CALM1, plus calcium (AID 1112); conditions: Cy5-CALM1 binding fluorescence, higher = more signal;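 note: score merges spot fluorescence with signal to noise from triplicate slides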
[16] = small-molecule microarray binders of probe aWnt5a, primary screen, biochemical, biotinylated probe, 635/667 nm fluorescence (AID 1113); conditions: higher = more signal;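 note: score merges 667 nm fluorescence intensity with signal-to-noise per printed feature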
[17] = small-molecule microarray binders of probe aShh, primary screen, biochemical, biotinylated probe, 635/667 nm fluorescence (AID 1114); conditions: higher = more signal;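 note: probe is biotin-labelled aShh protein from a stem cell growth factor screen; measures binding of labelled protein to compounds printed on the slide; score merges feature fluorescence at 667 nm with signal-to-noise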
[18] = small-molecule microarray binders of probe aNog, primary screen, biochemical, biotinylated probe, 635/667 nm fluorescence (AID 1115); conditions: higher = more signal;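 note: probe is biotinylated aNog protein used at 0.15 µg/mL for 1 h at 4 C; z-score combines 667 nm fluorescence of each spot with its signal to noise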
[19] = molecular target: Torsin-1A-interacting protein 1 (Homo sapiens) (UniProt Q5JTV8); assay: LAP1 binders from COS7 cell lysate, primary screen, small-molecule microarray, 635/667 nm fluorescence (AID 1116); conditions: COS7-hLAP1 lysate binding, 635 nm fluorescence, higher = more signal
Torsin-1A-interacting protein 1 (Homo sapiens), sequence (Q5JTV8 whole entry, looked up): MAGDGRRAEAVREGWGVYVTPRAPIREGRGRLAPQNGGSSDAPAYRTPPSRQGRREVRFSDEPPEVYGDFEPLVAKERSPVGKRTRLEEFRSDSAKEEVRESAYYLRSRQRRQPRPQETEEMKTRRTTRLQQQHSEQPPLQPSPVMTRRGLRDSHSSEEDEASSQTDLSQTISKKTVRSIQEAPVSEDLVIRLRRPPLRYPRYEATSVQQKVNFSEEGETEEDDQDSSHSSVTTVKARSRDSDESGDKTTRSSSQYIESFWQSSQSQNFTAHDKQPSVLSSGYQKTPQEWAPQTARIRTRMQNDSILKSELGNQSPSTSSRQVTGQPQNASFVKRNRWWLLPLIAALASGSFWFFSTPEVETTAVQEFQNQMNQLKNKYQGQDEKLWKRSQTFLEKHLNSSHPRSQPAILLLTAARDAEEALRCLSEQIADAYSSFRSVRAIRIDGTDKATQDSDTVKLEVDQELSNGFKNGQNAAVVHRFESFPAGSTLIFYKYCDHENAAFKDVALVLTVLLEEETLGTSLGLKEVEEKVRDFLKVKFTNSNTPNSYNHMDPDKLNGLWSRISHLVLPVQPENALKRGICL

[20] = molecular target: Alpha-bungarotoxin (Bungarus multicinctus) (UniProt P60615); assay: alpha-bungarotoxin binders on microarray, profiling panel, artefact control for SMM control protein annotation, biochemical, small-molecule microarray, Alexa647 label, 635/667 nm fluorescence (AID 1117); conditions: alpha-BTX-A647 binding fluorescence, higher = more signal
Alpha-bungarotoxin (Bungarus multicinctus), sequence (P60615 whole entry, looked up): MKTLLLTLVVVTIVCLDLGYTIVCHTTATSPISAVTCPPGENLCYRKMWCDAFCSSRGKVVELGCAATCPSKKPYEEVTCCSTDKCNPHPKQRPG

Compound	composite z-score [1]	composite z-score [2]	composite z-score [3]	z-score [4]	composite z-score [5]	composite z-score [6]	composite z-score [7]	composite z-score [8]	composite z-score [9]	composite z-score [10]	composite z-score [11]	z-score [12]	composite z-score [13]	composite z-score [14]	composite z-score [15]	composite z-score [16]	composite z-score [17]	composite z-score [18]	composite z-score [19]	composite z-score [20]
CCCCC(=C=CC[C@@H](O)c1cccc(OCCO)c1)C[C@@H](O)COCc1ccccc1	0.377	-0.17	-0.325	-1.21 (inactive)	0.483	0.0702	-1.35	-0.526	-0.274	0.211	-0.622	-1.78	-0.0756	-0.613	-0.285	-0.096	-0.0709	-0.219	0.546	1.35
COc1ccc(CCNC(=O)[C@@]2(Sc3ccc(C)cc3)CC(=O)N(Cc3cc(C(F)(F)F)cc(C(F)(F)F)c3)[C@@H]2c2ccc(CO)cc2)cc1	0.629	0.18	1.14	0.257 (inactive)	-1.59	-0.655	-1.81	-0.927	-1.88	-0.497	-1.13	-0.146	-2.47	-0.615	-0.0998	-0.124	-0.117	-0.54	-0.282	1.24
CO[C@H]1O[C@H](CO)[C@@H](OC(=O)Nc2ccc(C(F)(F)F)cc2)[C@H](OC(=O)Nc2ccccc2-c2ccccc2)[C@@H]1OC(=O)Nc1ccccc1-c1ccccc1	1.46	1.07	0.61	-0.0628 (inactive)	1.04	1.29	0.35	1.37	0.507	0.0026	1.3	-2.79	0.523	2.2	0.383	0.0181	0.199	0.977	1.47	2.18
COC(=O)[C@@]1(Cc2ccc(F)cc2)[C@H]2c3cc(C(=O)N(C)C)n(CCO)c3C[C@H]2CN1C(=O)c1ccccc1	1.56	0.453	0.361	-0.773 (inactive)	0.721	-0.532	-0.537	-0.918	-0.764	0.495	-0.0095	-0.896	-0.388	0.987	0.322	-0.0271	0.494	1.33	1.47	-0.148
[N-]=[N+]=NCc1ccccc1C[C@]1(C(=O)N2CCCCC2)N=C(c2ccc(OCCCO)cc2)O[C@H]1c1ccccc1	0.92	0.484	0.769	-0.44 (inactive)	0.567	0.568	-0.761	-0.278	-0.64	0.55	0.809	-3.2	-1.05	0.816	0.407	0.105	0.134	0.437	1.11	-0.049
C#CCN([C@H](/C=C/C1CC1)[C@@H](O)Cc1ccccc1)[C@@H](Cc1ccccc1)C(=O)OC	-0.135	-0.281	0.0495	-0.606 (inactive)	-0.351	-0.604	-0.215	0.232	-0.0707	0.858	-0.197	-2.64	0.0052	-0.752	-0.861	-0.124	0.0639	-0.33	-0.188	-0.0484
NC(=O)NCC#Cc1ccc2c(c1)[C@]1(C(=O)N2)[C@H](C(=O)N2CCCCCCC2)[C@H]2C(=O)O[C@H](c3ccccc3)[C@H](c3ccccc3)N2[C@@H]1c1ccc(O)cc1	1.63	2.7	1.47	-0.15 (inactive)	1.4	0.919	1.27	1.51	1.63	1.49	0.0787	-1.13	0.953	2.38	0.509	0.754	1.54	2.78	2.19	2.01
Cc1c(NC(=O)/C(C#N)=C/c2ccc(Cl)cc2)c(=O)n(-c2ccccc2)n1C	0.878	-0.115	0.1	-0.0648 (inactive)	0.938	0.0624	0.324	0.371	0.101	0.311	-0.648	-0.871	0.119	1.14	0.629	-0.0869	-0.0503	0.486	1.58	0.766
